Here are results for 11 compounds from PubChem BioAssay (Tox21).

Experiment [1] is described as follows: qHTS assay for small molecules that induce genotoxicity in human embryonic kidney cells expressing luciferase-tagged ATAD5 (AID 651632). Note: nearly all actives have a fitted effect of over 15% in size. An outline of the steps:
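HEK293T cells carrying luciferase-tagged ATAD5 were given compound or DMSO vehicle and incubated 16 hr at 37C, 5% CO2. Luciferase activity was read after 30 min at room temperature with Amplite; a rise signals genotoxic stress.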

A short description of experiment [2]: qHTS assay for small molecules that induce genotoxicity in human embryonic kidney cells expressing luciferase-tagged ATAD5 - cell viability (AID 651634; calls by dose curve; note: nearly all actives have a fitted effect of over 25% in size; note: potency is the fitted concentration of half-maximal effect). In outline: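 HEK293T cells carrying luciferase-tagged ATAD5, 2,000 cells/well, exposed to compound for 15.5 hr at 37C. Viability read as live-cell protease activity by CellTiter-Fluor fluorescence after 30 min at 37C.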
In general terms: qHTS replaces the single test concentration by a dilution series.

Experiment [3] is described as follows: qHTS assay for small molecule disruptors of the mitochondrial membrane potential - cell viability (AID 720634; calls by dose curve;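 note: human HepG2 liver cancer cells; series mostly up to about 83 µM; nearly all actives have a fitted effect of over 20% in size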). An outline of the steps: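 HepG2 cells, 2,000 per well, attached overnight, then treated 1 hr at 37 C, 5% CO2. Viability read as ATP by CellTiter-Glo luminescence after 30 min at room temperature. Read in the same wells as the m-MPI membrane-potential dye assay.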

Experiment [4] in a line: qHTS assay for small molecule disruptors of the mitochondrial membrane potential (AID 720635). Note: potency is the fitted concentration of half-maximal effect. An outline of the steps:
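Mitochondrial membrane potential tracked with Mito-MPS dye, red aggregates (ex 540/em 590 nm) against green monomers (ex 490/em 535 nm). Compound treatment 1 hr at 37C, dye 30 min in HepG2.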

A short description of experiment [5]: qHTS assay to test for compound auto fluorescence at 590 nm (red) in HepG2 cells (AID 720674). In outline: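 Red autofluorescence (Ex/Em 540/590 nm, Rose Bengal sodium equivalents) was measured in HepG2 cells, 2,000 per well in MEM plus 10% FBS, plated overnight at 37 C. Readings were taken 1 hr after adding 23 nL compound or DMSO, at 37 C and 5% CO2.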
Experiment [6] in a line: qHTS assay to test for compound auto fluorescence at 535 nm (green) in HepG2 cells (AID 720675).
Experiment [7] in a line: qHTS assay to test for compound auto fluorescence at 590 nm (red) in HEK293 cells (AID 720679). In outline:
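Red-channel autofluorescence (Ex/Em 540/590 nm; Rose Bengal sodium reference) was measured after overnight 37C, 5% CO2 exposure of attached HEK293 cells, 2,000 per well in medium with 10% dialyzed FBS.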

Experiment [8] can be described thus: qHTS assay to test for compound auto fluorescence at 535 nm (green) in HEK293 cell free culture (AID 720682). In outline:
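Steps: dispense DMEM/10% FBS into empty wells; pin in compound or DMSO; measure fluorescence at 485/535 nm. Values are fluorescein equivalents.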

Experiment [9] in a line: qHTS assay to test for compound auto fluorescence at 590 nm (red) in HEK293 cell free culture (AID 720683). In outline: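 Red-channel autofluorescence of compounds in culture medium (DMEM, 10% FBS), no cells, measured at 540/590 nm. Rose Bengal sodium is the reference fluorophore for equivalence.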
A short description of experiment [10]: qHTS assay to test for compound auto fluorescence at 590 nm (red) in HepG2 cell free culture (AID 720684). In outline:
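Steps: dispense MEM/10% FBS medium, no cells; pin compound or DMSO vehicle; read red channel, Ex/Em 540/590 nm. Output given as Rose Bengal sodium equivalents.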

Experiment [11] is described as follows: qHTS assay to test for compound auto fluorescence at 460 nm (blue) in HepG2 cell free culture (AID 720685). An outline of the steps: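 Compound (23 nL) or DMSO pinned into cell-free MEM with 10% FBS; blue fluorescence read at 405/460 nm excitation/emission, expressed as auto-fluorescence equivalency to triamterene.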
Experiment [12] in a line: qHTS assay to test for compound auto fluorescence at 535 nm (green) in HepG2 cell free culture (AID 720686).
The nature of experiment [13]: qHTS assay to test for compound auto fluorescence at 460 nm (blue) in HepG2 cells (AID 720687). An outline of the steps: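 Blue-channel autofluorescence (Ex/Em 405/460 nm, triamterene-equivalent) was measured after 1 hr compound exposure at 37 C, 5% CO2. Cells were HepG2, plated overnight at 37 C in MEM plus 10% FBS.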
For experiment [14], the target named is Glucocorticoid receptor (Homo sapiens) (UniProt P04150). The experiment is described as follows: qHTS assay to identify small molecule agonists of the glucocorticoid receptor (GR) signaling pathway (AID 720691; active = well fitted activation curve with a large enough effect in the signal ratio in the repeat runs, not every such curve was filed as active; the % refers to the signal ratio). An outline of the steps:
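GR-bla HeLa cells carrying a GRE-driven beta-lactamase reporter, exposed to compounds for 18 h at 37 C. Reporter activation read as fluorescence after 2 h with LiveBLAzer B/G FRET substrate at room temperature.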

Experiment [15] is described as follows: qHTS assay for small molecule agonists of the p53 signaling pathway - cell viability (AID 651633; calls by dose curve; note: nearly all actives have a fitted effect of over 30% in size; note: potency is the fitted concentration of half-maximal effect). An outline of the steps:
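Viability counter-read: CellTiter-Glo luminescence (30 min, room temperature) in the same p53RE-bla plates. These plates had been exposed to compounds for 16 h at 37 C.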

The nature of experiment [16]: qHTS assay to test for compound auto fluorescence at 460 nm (blue) in HEK293 cells (AID 720678). An outline of the steps:
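Blue-channel (Ex/Em 405/460 nm) intensity measured in HEK293 cultures after overnight compound exposure at 37C; signal expressed relative to triamterene. Cells plated 2,000 per well in 10% dialyzed FBS medium and allowed 4-5 hr to attach.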

Experiment [17] in a line: qHTS assay to test for compound auto fluorescence at 535 nm (green) in HEK293 cells (AID 720680).
Experiment [18] is described as follows: qHTS assay to test for compound auto fluorescence at 460 nm (blue) in HEK293 cell free culture (AID 720681). An outline of the steps:
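Blue fluorescence (Ex 405/Em 460 nm, triamterene-equivalent) was read immediately after pin transfer of compound or DMSO into medium (DMEM, 10% FBS) without cells.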

In experiment [19] the target is Glucocorticoid receptor (Homo sapiens) (UniProt P04150). The experiment is described as follows: qHTS assay to identify small molecule antagonists of the glucocorticoid receptor (GR) signaling pathway (AID 720692; active = well fitted inhibition curve with a large enough effect in the signal ratio in the repeat runs, not every such curve was filed as active; the % refers to the signal ratio; note: potency is the fitted concentration of half-maximal effect). An outline of the steps:
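GR-bla HeLa cells carrying a GRE-driven beta-lactamase reporter received compound after 4 h plating, then dexamethasone (5 nM final). After 18 h at 37C, the FRET substrate was loaded for 2 h at room temperature and fluorescence read.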

The structures appear in SMILES notation. “And” between values parts separate entries of the source, which are not always exact repeats. Equal values may be shown once. Results filed as inconclusive are left out. The source made the active and inactive calls. Unless noted, calls come from the whole dose curve; as a rule, active = well fitted curve in the direction sought with a large enough effect in the repeat runs; inconclusive = weak or mixed curves; inactive = no such curve, though single readings can be large; an effect the other way counts as inactive or inconclusive.

Sequence of Glucocorticoid receptor (Homo sapiens) (P04150 whole entry, looked up): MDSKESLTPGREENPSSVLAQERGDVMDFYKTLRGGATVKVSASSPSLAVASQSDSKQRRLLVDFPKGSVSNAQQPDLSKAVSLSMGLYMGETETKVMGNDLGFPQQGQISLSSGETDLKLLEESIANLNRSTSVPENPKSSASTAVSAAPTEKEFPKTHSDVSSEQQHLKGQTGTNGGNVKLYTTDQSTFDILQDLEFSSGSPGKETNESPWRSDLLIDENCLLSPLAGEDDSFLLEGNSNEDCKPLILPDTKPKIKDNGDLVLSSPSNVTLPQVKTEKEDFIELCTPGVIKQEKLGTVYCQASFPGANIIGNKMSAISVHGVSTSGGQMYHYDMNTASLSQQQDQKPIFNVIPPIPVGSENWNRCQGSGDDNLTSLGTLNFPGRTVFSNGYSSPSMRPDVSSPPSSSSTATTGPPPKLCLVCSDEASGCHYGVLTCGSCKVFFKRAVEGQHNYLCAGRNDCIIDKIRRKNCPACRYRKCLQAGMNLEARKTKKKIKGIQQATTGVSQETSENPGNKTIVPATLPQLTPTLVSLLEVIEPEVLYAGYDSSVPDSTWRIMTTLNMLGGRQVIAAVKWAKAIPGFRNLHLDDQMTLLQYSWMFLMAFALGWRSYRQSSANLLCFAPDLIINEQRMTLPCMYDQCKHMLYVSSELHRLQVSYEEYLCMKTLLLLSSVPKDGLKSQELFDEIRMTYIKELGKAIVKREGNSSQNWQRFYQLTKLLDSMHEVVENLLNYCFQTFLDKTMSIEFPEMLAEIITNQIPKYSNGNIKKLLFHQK

For `Nc1cc(Cl)c(O)c(Cl)c1`, the Potency entry in experiment [1], in [2], in experiment [3], in experiment [5], in experiment [6] and in experiment [7] was “inactive” each time. Further, the Potency entry in experiment [8], in experiment [9], in [10], in experiment [11], in [12] and in [13] was “inactive” each time. Moreover, the Potency result in [14] is “inactive”. Also, the Potency in experiment [4] was 7.7 µM (active).

For the compound `CN1CCN(Cc2cc(-c3ccc4[nH]c(=O)oc4c3)co2)[C@@H](c2ccc(F)cc2)C1`, the Potency result in experiment [1], in [15], in [3], in [5], in experiment [6] and in experiment [16] was “inactive” each time. Also, the Potency result in experiment [7], in [17], in experiment [18], in experiment [8], in experiment [9] and in experiment [10] was “inactive” each time. Moreover, the Potency entry in [12], in experiment [13] and in [14] was “inactive” each time. Further, the Potency is 14.8 µM (active) in [4] and 42 µM (active) in experiment [19].

Turning to `Cc1c(C)c2c(c(C)c1OC(=O)c1cccnc1)CC[C@@](C)(CCC[C@H](C)CCC[C@H](C)CCCC(C)C)O2`, the Potency result in experiment [1], in [15], in experiment [2], in [5], in experiment [6] and in experiment [16] was “inactive” throughout. Also, the Potency result in experiment [7], in experiment [17], in [18], in [8], in experiment [9] and in experiment [10] was “inactive” throughout. The Potency result in experiment [11], in experiment [12] and in experiment [13] was “inactive” each time.

For the compound `Cc1cccc(C(=O)O)c1O`, the Potency result in experiment [1], in [15], in experiment [2], in experiment [4], in experiment [5] and in experiment [6] was “inactive” throughout. Further, the Potency result in experiment [16], in [7], in experiment [17], in experiment [18], in experiment [8] and in experiment [9] was “inactive” in each case. The Potency entry in experiment [10], in [12], in [13] and in [14] was “inactive” each time.

In the case of `CC(=O)c1ccc(C(C)=O)cc1`, the Potency entry in experiment [1], in experiment [15], in experiment [2], in [4], in experiment [5] and in [6] was “inactive” each time. Besides, the Potency result in experiment [16], in experiment [7], in experiment [17], in experiment [18], in [8] and in experiment [9] was “inactive” each time. In addition, the Potency result in [10], in [12], in experiment [13], in [14] and in experiment [19] was “inactive” each time.

Regarding `CCCCCCOC(=O)C(C)CC` (stereo not given), the Potency entry in experiment [1], in experiment [15], in experiment [2], in experiment [5], in experiment [6] and in experiment [16] was “inactive” each time. Moreover, the Potency entry in experiment [7], in [18], in experiment [8], in experiment [9], in experiment [10] and in [12] was “inactive” each time. For the same compound, the Potency entry in experiment [13], in experiment [14] and in experiment [19] was “inactive” throughout.

For `CCOC(=O)c1ccc(C2CCC(NC[C@H](O)COc3ccc(O)c(NS(C)(=O)=O)c3)CC2)cc1` (stereo not given in full), the Potency entry in experiment [1], in experiment [2], in [3], in experiment [5], in experiment [6] and in experiment [16] was “inactive” each time. Moreover, the Potency entry in [7], in [17], in experiment [18], in experiment [8], in experiment [9] and in experiment [10] was “inactive” throughout. The Potency entry in experiment [11], in [12] and in [13] was “inactive” each time.

With `CCC(C)[O-].CCC(C)[O-].CCOC(=O)/C=C(/C)[O-].[Al+3]`, the Potency entry in experiment [2], in experiment [3], in experiment [4], in [5], in [6] and in [16] was “inactive” throughout. Besides, the Potency result in experiment [7], in experiment [17], in experiment [18], in [8], in experiment [9] and in [10] was “inactive” throughout. In addition, the Potency result in [11], in experiment [12] and in [13] was “inactive” each time.

On to `CN1CCN2c3ccccc3Cc3ccccc3C2C1` (stereo not given), for which the Potency entry in [1], in experiment [2], in experiment [5], in [6], in [16] and in experiment [7] was “inactive” in each case. The Potency result in experiment [17], in [18], in experiment [8], in [9], in experiment [10] and in experiment [11] was “inactive” throughout. Further, the Potency entry in experiment [12] and in experiment [13] was “inactive” in each case.

For `COc1cc(S(=O)(=O)O)c(C)cc1N=Nc1c(O)ccc2cc(S(=O)(=O)O)ccc12`, the Potency result in experiment [15], in experiment [3], in experiment [5], in experiment [6], in experiment [7] and in experiment [17] was “inactive” in each case. The Potency entry in experiment [18], in experiment [8], in experiment [9], in experiment [10], in experiment [11] and in [12] was “inactive” in each case. Besides, the Potency entry in [13], in experiment [14] and in experiment [19] was “inactive” each time. The Potency in experiment [2] was 27.3 µM (active).

With `CN(C)c1ccc(C(=C2C=CC(=[N+](C)C)C=C2)c2ccc(N(C)C)cc2)cc1`, the Potency in experiment [15] is 10.6 µM (active) and 9.64 µM (active) and 30.6 µM (active); in [2], 11.9 µM (active) and 21.6 µM (active) and 24.3 µM (active); in experiment [4], 139 nM (active) and 30.5 nM (active) and 68.6 nM (active). Also, the Potency result in experiment [5], in [6], in [16], in experiment [7], in experiment [17] and in experiment [18] was “inactive” each time. Moreover, the Potency entry in experiment [8], in experiment [9], in [10], in experiment [11], in experiment [12] and in [13] was “inactive” in each case. Moreover, in experiment [14], the Potency result is “inactive”.
